Screens (PubChem)
TDP1 cell CPT: qHTS for Inhibitors of human tyrosyl-DNA phosphodiesterase 1 (TDP1): qHTS in cells in presence of CPT | chicken DT40 Tdp1-/-;hTDP1 cells + 20 nM CPT, ATP luminescence, 48 h | Potency, µM (doses to about 46.2 µM), hits mostly inhibitors | hit rate 12% among 420,000; note: nearly all actives have a fitted effect of over 55% in size
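Chicken DT40 Tdp1-/- cells complemented with human TDP1, 400 cells/well, exposed to compounds plus 20 nM camptothecin for at least 48 h at 37 C; viability read as ATP content by CellTiter-Glo luminescence.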
KB-V1 cytotox: qHTS assay for MDR1-selective chemotherapeutics: Primary screen using the drug-selected MDR subline cells KB-V1; hit rate 3.4% among 400,000; Potency, µM (titrated, usually from 46.1 µM), actives largely listed as cytotoxic; KB-V1 MDR cells viability, CellTiter-Glo, 72 h; note: nearly all actives have a fitted effect of over 60% in size
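Following 72 h at 37 degrees C with compound, KB-V1 cell viability was read by CellTiter-Glo luminescence, medium being phenol-red-free DMEM plus 10% FBS; concentration-response parameters came from normalized, curve-fitted qHTS data.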
HT1080-NT tox: qHTS for induction of synthetic lethality in tumor cells producing 2HG: qHTS for the HT-1080-NT fibrosarcoma cell line; HT-1080-NT fibrosarcoma viability, CellTiter-Glo ATP luminescence, 48 h; Potency, µM (titrated, usually from 46.1 µM), actives largely listed as cytotoxic; hit rate 1.6% among 360,000;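 note: NT is the 2HG producing partner of a matched IDH1 knockdown line; nearly all actives have a fitted effect of over 55% in size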
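Toxicity toward the 2HG-producing NT line was scored as %Activity, normalised to DMSO and no-cell wells, from CellTiter-Glo luminescence after 48 hours' treatment.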
HT1080 IDH1KD tx: qHTS for induction of synthetic lethality in tumor cells producing 2HG: qHTS for the HT-1080-IDH1KD cell line | HT-1080 IDH1 knockdown viability, ATP luminescence, 48 h | hit rate 2% among 360,000 | AID 686971, 2013 | Potency, µM (doses to about 46.1 µM), most hits filed as cytotoxic
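Knockdown cells (IDH1KD HT-1080) received compounds 2 h after plating at 750 cells/well and were kept 48 h at 37 °C in 5% FBS RPMI. A CellTiter-Glo luminescence read gave % activity for curve fitting.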
TDP1 cell noCPT: qHTS for Inhibitors of human tyrosyl-DNA phosphodiesterase 1 (TDP1): qHTS in cells in absence of CPT; DT40 Tdp1-/- hTDP1 cells, no CPT, ATP luminescence, 48 h; Potency, µM (highest dose often 46.2 µM), most hits filed as inhibitors; hit rate 15% among 420,000; note: nearly all actives have a fitted effect of over 55% in size
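Seeded 400 DT40-hTDP1 cells/well (vehicle DMSO, no 20 nM CPT); pinned compounds; ≥48 hr at 37 °C; CellTiter-Glo luminescence as viability measure.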
KB-3-1 cytotox: qHTS assay for MDR1-selective chemotherapeutics: Primary screen using the parental adenocarcinoma cell KB-3-1 | KB-3-1 viability, CellTiter-Glo ATP luminescence, 72 h | Potency, µM (top dose mostly 46.1 µM), actives largely listed as cytotoxic | hit rate 1.4% among 400,000; note: nearly all actives have a fitted effect of over 60% in size
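Parental KB-3-1 adenocarcinoma cells in phenol-red-free DMEM with 10% FBS were pin-treated with compounds at several concentrations, incubated 72 h at 37 °C, and viability read by CellTiter-Glo luminescence; concentration-effect curves were fitted after normalization.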
Each line names hits and unclear results; the compound was inactive in the other large screens. Rows were chosen to be rich in hits. Some 19% of all compounds tested hit in one or more screens of this group. Calls come from the whole dose curve; as a rule, active = well fitted curve in the direction sought with a large enough effect; inconclusive = small, poorly fitted or top-dose-only effect, or another doubt; inactive = no such curve, though single readings can be large; an effect the other way counts as inactive or inconclusive.

CCCCN(C)C(=O)c1ccc(Nc2nc(C(N)COCc3ccccc3)cs2)nc1 (stereo not given)	TDP1 cell CPT 11.6µM, HT1080-NT tox inconclusive, HT1080 IDH1KD tx inconclusive, TDP1 cell noCPT 14.6µM
O=C(CSc1nnc(CNc2ccc(F)cc2)n1-c1ccccc1)N1CCOCC1	TDP1 cell noCPT inconclusive
CCOC(=O)c1c(NC(=O)c2ccc(S(=O)(=O)N(CC(C)C)CC(C)C)cc2)sc2c1CCN(CC)C2	TDP1 cell CPT 8.2µM, TDP1 cell noCPT 16.4µM (no result: HT1080-NT tox, HT1080 IDH1KD tx)
OCC1CCCN(c2nc(CN3CCCCC3)nc3scc(-c4ccccc4)c23)C1 (stereo not given)	TDP1 cell CPT 14.6µM, TDP1 cell noCPT inconclusive
O=C(O)c1cccc(Nc2nc(-c3cc4ccccc4oc3=O)cs2)c1	KB-V1 cytotox inconclusive
CCc1ccc(Sc2cc(C(=O)NCCCN3CCC(C)CC3)c3ccccc3n2)cc1	TDP1 cell CPT 16µM, TDP1 cell noCPT 16µM (no result: HT1080-NT tox, HT1080 IDH1KD tx)
O=C1c2oc3ccc(F)cc3c(=O)c2C(c2cccc([N+](=O)[O-])c2)N1CCCN1CCOCC1 (stereo not given)	none (no result: HT1080-NT tox, HT1080 IDH1KD tx)
Cc1ccc(NC(=O)COC(=O)c2ccc3c(c2)OCCO3)cc1	KB-V1 cytotox inconclusive
Cc1sc(Nc2ccc([N+](=O)[O-])cc2)nc1-c1c(C)n(C)n(-c2ccccc2)c1=O	TDP1 cell CPT inconclusive, TDP1 cell noCPT 23.1µM
CC1(c2ccccc2Cl)NC(=O)N(CC(=O)Nc2ccc(N3CCCCC3)cc2)C1=O (stereo not given)	TDP1 cell CPT inconclusive, TDP1 cell noCPT 21µM
COc1cc(/C=C/c2cccc[n+]2C)ccc1OCC(=O)Nc1ccccc1	none
Cc1sc2ncnc(SCC(=O)NCC3CCCO3)c2c1C (stereo not given)	TDP1 cell CPT 0.259µM, KB-V1 cytotox inconclusive, TDP1 cell noCPT 5.17µM
COc1cccc(NC(=O)C2C3C=CC4(O3)C2C(=O)N(CCCN2CCCCC2)C4C(=O)NC2CCCCC2)c1 (stereo not given)	TDP1 cell noCPT inconclusive
O=C(CCc1ccccc1)NC1(Cc2ccccc2)CCN(CCc2cccs2)C1=O (stereo not given)	TDP1 cell CPT inconclusive, TDP1 cell noCPT inconclusive
NC(=S)N/N=C/c1cn(-c2ccccc2)nc1-c1cccnc1	TDP1 cell CPT 12µM, KB-V1 cytotox inconclusive, HT1080-NT tox inconclusive, HT1080 IDH1KD tx inconclusive, TDP1 cell noCPT 2.9µM, KB-3-1 cytotox inconclusive
CN(CCCNC(=O)c1cc2c(=O)[nH]c3ccccc3c2n1C)Cc1ccccc1	TDP1 cell noCPT inconclusive
Cc1ccccc1Cn1c(SCc2ccc(C(=O)NCc3cccs3)cc2)nc2ccncc21	TDP1 cell CPT 21µM, TDP1 cell noCPT 18µM (no result: HT1080-NT tox, HT1080 IDH1KD tx)
CCc1nc2ccc(C(=O)NCC3CCCCC3)cn2c1N(C)C(=O)c1cccc(OC)c1	TDP1 cell CPT inconclusive, TDP1 cell noCPT inconclusive
C/C=C/c1ccc(OCC(=O)Nc2cc(OC)c(OC)c(OC)c2)c(OC)c1	TDP1 cell CPT 13µM, KB-V1 cytotox inconclusive, TDP1 cell noCPT 12µM, KB-3-1 cytotox inconclusive
COc1cccc(-c2cc3c(c(OC)c2)OCCN(S(=O)(=O)c2ccccc2OC(F)(F)F)C3)n1	none (no result: KB-V1 cytotox, HT1080-NT tox, HT1080 IDH1KD tx, KB-3-1 cytotox)
Cc1nc(SCC(=O)N2CCN(C(=O)c3cccs3)CC2)c2c(C)c(C)sc2n1	TDP1 cell CPT 25.9µM, KB-V1 cytotox inconclusive, TDP1 cell noCPT 16.4µM, KB-3-1 cytotox inconclusive
COc1cccc(NC(=O)CN2C(=O)C3(SCC(=O)N3c3cc(C)cc(C)c3)c3ccccc32)c1 (stereo not given)	TDP1 cell CPT 18µM, KB-V1 cytotox inconclusive, TDP1 cell noCPT inconclusive, KB-3-1 cytotox inconclusive (no result: HT1080-NT tox, HT1080 IDH1KD tx)
Cc1ccc(NC(=O)CSc2nc3ccc(NC(=O)c4ccco4)cc3s2)c(C)c1	TDP1 cell CPT 16µM, TDP1 cell noCPT 7.3µM (no result: HT1080-NT tox, HT1080 IDH1KD tx)
Cc1ccc(NC(=O)C2CCCN(S(=O)(=O)c3ccc(F)cc3)C2)cc1 (stereo not given)	TDP1 cell CPT 23µM, TDP1 cell noCPT 16µM (no result: HT1080-NT tox, HT1080 IDH1KD tx)
Cc1ccc(NC(=O)c2cc(-n3cnnc3)ccc2Cl)cc1	none
COc1cc(C2=NOC(C(=O)Nc3ccc(C)cc3)C2)cc(OC)c1OC (stereo not given)	TDP1 cell CPT 12.6µM, TDP1 cell noCPT 11.2µM
O=C(Nc1ccc(-c2ccco2)cc1)C1CCCN(Cc2ccc(CO)o2)C1 (stereo not given)	TDP1 cell CPT inconclusive, TDP1 cell noCPT inconclusive
COc1ccccc1-c1ncn(Cc2cccc(-c3ccccc3)c2)c1CC(C)C	TDP1 cell CPT 20.6µM, KB-V1 cytotox 16.4µM, HT1080-NT tox 18.4µM, HT1080 IDH1KD tx inconclusive, TDP1 cell noCPT 18.4µM, KB-3-1 cytotox inconclusive
CCCCC(=O)Nc1c(C)cc(C)cc1Cl	none
Cc1ccc(C)c(S(=O)(=O)c2cn(C)c3cc(N4CCCCC4C)c(F)cc3c2=O)c1 (stereo not given)	TDP1 cell CPT 21µM, TDP1 cell noCPT 21µM (no result: HT1080-NT tox, HT1080 IDH1KD tx)
Cc1nc(NC(=O)c2ccccc2)sc1-c1cc(C(=O)N2CCOCC2)nn1CCO	none
COC(=O)[C@@]12C[C@@H](CC(=O)NCCCCc3ccccc3)C(=O)N(Cc3ccc4c(c3)OCO4)C1=CCC(C)(C)C2	TDP1 cell CPT inconclusive, KB-V1 cytotox 23µM, HT1080-NT tox inconclusive, HT1080 IDH1KD tx inconclusive, TDP1 cell noCPT 13µM, KB-3-1 cytotox inconclusive
COC(=O)c1cnn(-c2ccc(C(=O)Nc3ccc(C(C)=O)cc3)cc2)c1N	none (no result: HT1080-NT tox, HT1080 IDH1KD tx)
CCOc1ccccc1C(=O)N1CCc2cc(OC)c(OC)cc2C1COc1ccc(OC)cc1 (stereo not given)	TDP1 cell CPT inconclusive, KB-V1 cytotox inconclusive, TDP1 cell noCPT 20.6µM (no result: HT1080-NT tox, HT1080 IDH1KD tx)
COc1cc(C(=O)N(Cc2ccc(C)o2)C2CCS(=O)(=O)C2)cc(OC)c1OC (stereo not given)	none
O=C(Nc1ccccc1Cl)C1(c2ccccc2)CC1(Cl)Cl (stereo not given)	TDP1 cell noCPT 11.6µM
CC(C)(C)C(=O)Nc1ccc(N2CCN(c3ccc(C(F)(F)F)cn3)CC2)nc1	TDP1 cell CPT inconclusive, TDP1 cell noCPT 1.5µM
COC(=O)/C=C1/N/C(=N\c2nc(C)cc(C)n2)N(c2ccccc2)C1=O	none
Cc1cc(C(=O)CSc2nc3ccccc3c(=O)[nH]2)c(C)n1C	TDP1 cell CPT inconclusive, TDP1 cell noCPT 6.5µM
CCCCCCCN1CCC(=O)N([C@H](CO)c2ccccc2)CC1	none
COc1cccc(C(O)c2nc(-c3ccccc3)cs2)c1 (stereo not given)	TDP1 cell CPT inconclusive, TDP1 cell noCPT 16.4µM
